PubChem BioAssay (Tox21)
Inconclusive results are not listed. Where a call stands in place of a potency, no number is given. Calls of active or inactive are those of the source. The call rests on the fitted dose curve; in most records, active means well fitted cell-killing curve with a large enough effect in the repeat runs; inconclusive means weak or mixed curves, or effect the other way; inactive means flat fitted curve, though single readings scatter.
Potency means the concentration at half of the fitted maximal effect.

Assay: cAMP Responsive Elements (CRE) small molecule antagonists, cell-based qHTS assay: qHTS cell viability counter screen (AID 2060913); further: nearly all actives have a fitted effect of over 40% in size
Conditions: CRE-bla HEK293T viability, CellTiter-Glo luminescence, 5 h; series mostly up to 92.4 µM
Procedure, shortened: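 HEK293T CRE-bla, 2,000 cells/well, 18 h preincubation; cpd in DMSO + NKH477 0.25 uM final, 3 h 37 C/5% CO2; LiveBLAzer 2 h RT, then CellTiter-Glo 30 min RT, luminescence.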
For `O=C(Nc1ccc(F)cc1F)c1cccnc1Oc1cccc(C(F)(F)F)c1`, the Potency was “inactive”.
In the case of `COC(=O)C1(O)c2ccccc2-c2ccccc21`, the Potency is reported as “inactive”.
In the case of `N#Cc1ccc(Cl)cc1`, the Potency is reported as “inactive”.
In the case of `CCCCCCCCCC[N+](C)(C)CCCCCCCCCC`, the Potency is reported as 30.6 µM (active).
For `O=C1c2ccccc2C(=O)C1C(=O)C(c1ccccc1)c1ccc(Cl)cc1` (stereo not given), the Potency was “inactive”.
For `O=S(=O)(O)C(F)(F)C(F)(F)C(F)(F)C(F)(F)C(F)(F)C(F)(F)F`, the Potency was “inactive”.
For `CC(C)OC(=O)Nc1ccccc1`, the Potency was “inactive”.
For `CCCC[n+]1ccccc1`, the Potency was “inactive”.
In the case of `C=CCN1C[C@H](C)N([C@H](c2ccc(C(=O)N(CC)CC)cc2)c2cccc(OC)c2)C[C@H]1C`, the Potency is reported as “inactive”.
In the case of `O=C(NC(=O)c1c(F)cccc1F)Nc1ccc(OC(F)(F)C(F)OC(F)(F)F)c(Cl)c1` (stereo not given), the Potency is reported as “inactive”.
In the case of `Nc1n[nH]c(N)n1`, the Potency is reported as “inactive”.
In the case of `CC12CC1(C)C(=O)N(c1cc(Cl)cc(Cl)c1)C2=O` (stereo not given), the Potency is reported as “inactive”.
In the case of `O=c1[nH]c(Cl)c(Cl)cc1Cl`, the Potency is reported as “inactive”.
For `O=C(O)CCCOc1ccc(Cl)cc1Cl`, the Potency was “inactive”.
With `NC(=O)O` the Potency was “inactive”.
In the case of `Nc1nc(N)nc(NC2CC2)n1`, the Potency is reported as “inactive”.
In the case of `CN(CCCC(=O)c1cccnc1)N=O`, the Potency is reported as “inactive”.
In the case of `CC(C)[N+](=O)[O-]`, the Potency is reported as “inactive”.
In the case of `c1nc[nH]n1`, the Potency is reported as “inactive”.
For `ClC1=C(Cl)[C@]2(Cl)[C@@H]3[C@@H]4C[C@@H]([C@H]5O[C@@H]45)[C@@H]3[C@@]1(Cl)C2(Cl)Cl`, the Potency was 54.5 µM (active).
For `CC[N+](CC)(CC)CC`, the Potency was “inactive”.
For `c1ccc2c(c1)oc1ccccc12`, the Potency was “inactive”.
With `C[C@]12CCC(=O)C=C1CC[C@@H]1[C@@H]2CC[C@@]2(C)[C@H]1CC[C@]2(C)O` the Potency was “inactive”.
With `CC(C)(C)C(O)C(Oc1ccc(-c2ccccc2)cc1)n1cncn1` (stereo not given) the Potency was “inactive”.
With `Clc1ccc(CSC(Cn2ccnc2)c2ccc(Cl)cc2Cl)cc1` (stereo not given) the Potency was “inactive”.
In the case of `O=[N+]([O-])c1c2ccccc2cc2ccccc12`, the Potency is reported as “inactive”.
In the case of `COP(N)(=S)Oc1ccccc1C(=O)OC(C)C` (stereo not given), the Potency is reported as “inactive”.
With `CNC(=O)Oc1cc(C)c(N(C)C)c(C)c1` the Potency was “inactive”.
With `CC(C)[C@H](C(=O)O[C@H](C#N)c1cccc(Oc2ccccc2)c1)c1ccc(Cl)cc1` the Potency was “inactive”.
In the case of `CC(=O)O[C@H]1CC[C@@]2(C)C(=CC[C@@H]3[C@@H]2CC[C@]2(C)C(=O)CC[C@@H]32)C1`, the Potency is reported as “inactive”.
In the case of `C#CCOC(C(=O)OCCN(C)C)(c1ccccc1)c1ccccc1`, the Potency is reported as “inactive”.
For `ClC=C(Cl)Cl`, the Potency was “inactive”.
In the case of `Cc1ncc2n1-c1ccc(Cl)cc1C(c1ccccc1F)=NC2`, the Potency is reported as “inactive”.
For `COc1ccc2c(c1OC)CN1CCc3cc4c(cc3C1C2)OCO4` (stereo not given), the Potency was “inactive”.
For `CCCCC1C(=O)NC(=O)N(C2CCCCC2)C1=O` (stereo not given), the Potency was “inactive”.
With `CC(C)O.CC(C)O.OCCN(CCO)CCO.OCCN(CCO)CCO.[Ti]` the Potency was “inactive”.
In the case of `CCOC(=O)[C@]1(c2ccccc2)Oc2ccccc2[C@@H]1N`, the Potency is reported as “inactive”.
With `COP(=S)(NC(C)C)Oc1ccc(C)cc1[N+](=O)[O-]` (stereo not given) the Potency was “inactive”.
In the case of `O=C(O)c1nn(Cc2ccc(Cl)cc2Cl)c2ccccc12`, the Potency is reported as “inactive”.
With `CCOP(=O)(NC(C)C)Oc1ccc(SC)c(C)c1` (stereo not given) the Potency was “inactive”.
